Source: PubChem BioAssay AID1347420 (Sanford-Burnham Center for Chemical Genomics, 2020)
Out of some 1,300 compounds screened, about 980 (75%) were called active. Not shown: some 4% with an inconclusive outcome. Some of the results follow.

Target: Sulfhydryl oxidase 1 (Homo sapiens) (UniProt O00391)
Assay: QSOX1 enzyme inhibitors, primary screen, biochemical, HyperBlu H2O2 luminescence, HTS (AID 1347420); also: values above 100% were filed as inconclusive
Conditions: recombinant QSOX1, HyperBlu H2O2 luminescence; at 12.5 µM; stronger effect = higher value; active = any value above zero

Chain of Sulfhydryl oxidase 1 (Homo sapiens) (O00391 whole entry, looked up): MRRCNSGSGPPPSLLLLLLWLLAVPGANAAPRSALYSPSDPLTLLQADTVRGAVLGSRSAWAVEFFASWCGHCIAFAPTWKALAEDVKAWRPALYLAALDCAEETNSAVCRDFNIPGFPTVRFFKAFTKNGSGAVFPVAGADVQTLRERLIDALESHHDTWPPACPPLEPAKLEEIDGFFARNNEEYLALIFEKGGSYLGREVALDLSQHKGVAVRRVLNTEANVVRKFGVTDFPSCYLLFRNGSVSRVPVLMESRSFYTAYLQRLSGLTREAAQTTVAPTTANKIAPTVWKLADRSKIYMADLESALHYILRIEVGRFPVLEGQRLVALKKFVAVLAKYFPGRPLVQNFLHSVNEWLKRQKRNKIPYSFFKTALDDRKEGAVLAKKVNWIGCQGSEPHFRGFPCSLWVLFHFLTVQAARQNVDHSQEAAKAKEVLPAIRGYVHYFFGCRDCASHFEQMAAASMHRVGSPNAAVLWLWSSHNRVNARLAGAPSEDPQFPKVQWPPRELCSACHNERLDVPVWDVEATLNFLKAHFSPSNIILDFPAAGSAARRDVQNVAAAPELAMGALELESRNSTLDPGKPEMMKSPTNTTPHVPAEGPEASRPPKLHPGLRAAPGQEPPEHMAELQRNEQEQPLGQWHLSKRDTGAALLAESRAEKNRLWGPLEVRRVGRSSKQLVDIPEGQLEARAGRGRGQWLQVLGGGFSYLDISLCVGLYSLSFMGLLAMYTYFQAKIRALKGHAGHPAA

Structure (SMILES)	inhibition
CCCNC(C)C(=O)Nc1ccccc1C (stereo unspecified)	3.1% (active)
CN1CC(=O)N/C1=N\C(=O)Nc1cccc(Cl)c1	-0.6% (inactive)
COc1cc(CC(=O)O)ccc1O	4.4% (active)
NCCCCNCCCN	-8.3% (inactive)
CCN(CC)C(=O)c1ccc(O)c(OC)c1	17.3% (active)
CNc1ncnc2c1ncn2[C@H]1C[C@H](OP(=O)(O)O)[C@@H](COP(=O)(O)O)O1	13.4% (active)
Cc1cnc(NC(=O)C2=C(O)c3ccccc3S(=O)(=O)N2C)s1	44.2% (active)
NC/C=C/C(=O)O	1.4% (active)
CN1C2CCC1CC(OC(=O)C(CO)c1ccccc1)C2 (stereo unspecified)	0.4% (active)
COC(=O)C1=CO[C@@H](O)[C@@H]2C(CO)=CC[C@H]12	16.3% (active)
C=C1N=C(N=NC2=C(S(=O)(=O)[O-])[C+]=C(S(=O)(=O)[O-])[C+]=C2)[C+](COP(=O)([O-])O)C(C=O)=C1O	6.1% (active)
O=C1NCN(c2ccccc2)C12CCN(CCCC(c1ccc(F)cc1)c1ccc(F)cc1)CC2	9.4% (active)
Nc1nc(O)c2nc(Br)n(C3OC4COP(=O)(O)O[C@@H]4C3O)c2n1 (stereo partly specified)	9.3% (active)
CC12C(=O)OC(=O)C1(C)C1CCC2O1 (stereo unspecified)	1.8% (active)
Nc1ccn([C@@H]2O[C@H](CO)[C@@H](O)C2O)c(=O)n1 (stereo partly specified)	-7% (inactive)
Nc1nc2[nH]c(=O)cnc2c(=O)[nH]1	-15.8% (inactive)
Oc1cc2c(cc1O)CN(C(=S)NCCc1ccc(Cl)cc1)CCC2	83.2% (active)
NCCCCC(=O)O	19.4% (active)
O=C(Nc1ccncc1)c1cc([N+](=O)[O-])ccc1Cl	41.9% (active)
CN(C)CCCO[C@@H]1[C@H]2OC(C)(C)O[C@H]2O[C@@H]1C(O)CO (stereo partly specified)	14.7% (active)
CCCCC1C(=O)N(c2ccccc2)N(c2ccccc2)C1=O	11.8% (active)
O=C(O)CCCC[C@@H]1CCSS1	0.1% (active)
NCCCNCCCCNCCCN	19.3% (active)
COc1ccc([C@@H]2Sc3ccccc3N(CCN(C)C)C(=O)[C@@H]2OC(C)=O)cc1	10.6% (active)

Structure (SMILES)	inhibition
CCCC(=O)NCCc1c2n(c3ccc(OC)cc13)CCCc1ccccc1-2	50.8% (active)
O=c1cc(-c2ccc(O)cc2)oc2cc(O)cc(O)c12	88.8% (active)
C=CC[C@H](N)C(=O)O	5.3% (active)
CC1CNCCN1S(=O)(=O)c1cccc2cnccc12 (stereo unspecified)	37.4% (active)
COc1ccccc1N1CCN(CC(O)COc2cccc3ccccc23)CC1 (stereo unspecified)	11.9% (active)
Fc1ccc(CN(C2=NCCN2)c2c(Cl)cccc2Cl)cc1	-1.5% (inactive)
Cc1ccccc1/C=C/C1=NCCN1	-1.6% (inactive)
Cc1ccc2c(c1)C(N1CCN(C)CC1)=Nc1cccnc1N2	42.7% (active)
C[C@]12C=CC(=O)C=C1CC[C@@H]1C2=CC[C@]2(C)[C@@H](C(=O)CN3CCN(c4cc(N5CCCC5)nc(N5CCCC5)n4)CC3)CC[C@@H]12	21.5% (active)
CCOC(=O)C1=C(C)NC(C)=C(C(=O)OCC)C1c1c(F)c(F)c(F)c(F)c1F	-4.7% (inactive)
CC(=O)[C@H]1CC[C@H]2[C@@H]3CCC4=CC(=O)CC[C@]4(C)[C@H]3CC[C@]12C	12.3% (active)
C[N+](C)(C)CCOP(=O)(O)OP(=O)([O-])OC[C@H]1O[C@@H](n2ccc(N)nc2=O)C(O)[C@H]1O (stereo partly specified)	20.6% (active)
CN(C)CCC=C1c2ccccc2CCc2ccccc21	23.9% (active)
CN=C(N)NCCC[C@H](N)C(=O)O	1.3% (active)
Cc1nc(N=Nc2ccc(C(=O)O)cc2)c(COP(=O)(O)O)c(C=O)c1O	14.2% (active)
O=[N+]([O-])c1ccc2c(c1)S(=O)(=O)C=C2	39.1% (active)
C=C[C@@]1(C)CC(=O)[C@]2(O)[C@@]3(C)[C@H](O)CCC(C)(C)[C@@H]3[C@H](O)[C@H](OC(C)=O)[C@@]2(C)O1	-4.2% (inactive)
COC(=O)[C@H]1[C@H]2C[C@H]3c4[nH]c5ccccc5c4CCN3C[C@H]2CC[C@@H]1O	50.6% (active)
CN(C)CCOC(C)(c1ccccc1)c1ccccn1 (stereo unspecified)	6.5% (active)
Oc1ccccc1O	62.9% (active)
COc1ccc(CCn2nnnc2C2(c3ccc(C)cc3)CC2)cc1	14.5% (active)
C=CCc1ccccc1OCC(O)CNC(C)C (stereo unspecified)	1.7% (active)
Clc1ccc2c(c1)C(N1CCNCC1)=Nc1ccccc1O2	21.3% (active)
CCCn1c(=O)c2[nH]c(-c3ccc(OCC(=O)NCCN)cc3)nc2n(CCC)c1=O	-3.6% (inactive)

Structure (SMILES)	inhibition
N#Cc1cc([N+](=O)[O-])c2sc(C(N)=O)[n+]([O-])c2c1	25.4% (active)
CN(C)CCN(Cc1cccs1)c1ccccn1	4.7% (active)
O=C(O)c1cc(=O)c2ccccc2[nH]1	-7.5% (inactive)
Nc1ncnc2nc(-c3ccc(N4CCOCC4)nc3)cc(-c3cccc(Br)c3)c12	-3% (inactive)
O=c1[nH]c2cc([N+](=O)[O-])c([N+](=O)[O-])cc2[nH]c1=O	87% (active)
CCCCC#Cc1nc(NC)c2ncn([C@@H]3O[C@H](CO)C(O)[C@@H]3O)c2n1 (stereo partly specified)	20.2% (active)
CCC1(c2ccccc2)C(=O)NCNC1=O	-13.9% (inactive)
Cc1cc(NC(=O)Nc2ccc3c(ccn3C)c2)sn1	13.4% (active)
O=c1cc(-c2ccccc2)[nH]c2nc(Cl)ccc12	2.9% (active)
O=C1NCC2(CCN(CCc3ccccc3)CC2)O1	10.5% (active)
CN(C)C(=O)n1nnnc1Cc1ccc(-c2ccccc2)cc1	2.4% (active)
CN1C2CCC1CC(OC(c1ccccc1)c1ccccc1)C2 (stereo unspecified)	7.5% (active)
CSC(=N)N	14.1% (active)
CCCCS(=N)(=O)CC[C@H](N)C(=O)O (stereo partly specified)	-12.9% (inactive)
O=C(NCCN1CCOCC1)c1ccc(Cl)cc1	5.4% (active)
O=C(O)CC1CCCc2ccccc2C1O (stereo unspecified)	8.6% (active)
CC(C(=O)O)c1ccc(CC2CCCC2=O)cc1 (stereo unspecified)	13.5% (active)
Cc1c(OCC(F)(F)F)ccnc1CS(=O)c1nc2ccccc2[nH]1 (stereo unspecified)	2.3% (active)
N[C@@H](CC(=O)O)C(=O)O	20.6% (active)
Cc1cccc(-c2[nH]c(C(C)(C)C)nc2-c2ccc3nccnc3c2)n1	-12.5% (inactive)
N#C/C(=C\c1ccc(-c2cc(Cl)ccc2Cl)o1)C(=O)Nc1cccc2ncccc12	6.8% (active)
Nc1ncnc2c1c(I)cn2[C@@H]1C[C@H](N)[C@@H](O)[C@H]1O	22.5% (active)
COc1cc2nc(N3CCCN(C)CC3)nc(NC3CCN(Cc4ccccc4)CC3)c2cc1OC	5.4% (active)
Cc1nc2c(OCc3ccccc3)cccn2c1CC#N	11.8% (active)

Structure (SMILES)	inhibition
Nc1ccn([C@H]2CC[C@@H](CO)O2)c(=O)n1	9.9% (active)
CN1CCN(c2nc3cc(C(F)(F)F)ccc3n3cccc23)CC1	12.2% (active)
CCCn1cnc2c1c(=O)n(CCCCC(C)=O)c(=O)n2C	5.2% (active)
O=C(c1ccc2c(c1)OCCO2)N1CCCCC1	5.6% (active)
Oc1ccc(Cn2cc[nH]c2=S)cc1	22.2% (active)
CN(C)CCCC1(c2ccc(F)cc2)OCc2cc(C#N)ccc21 (stereo unspecified)	8.6% (active)
CCc1cccc(N(C)C(N)=Nc2cccc3ccccc23)c1	-10.9% (inactive)
Clc1ccc2c(c1)N=C(N1CCNCC1)c1ccccc1N2	69.5% (active)
CC(C)NCC(O)c1ccc(NS(C)(=O)=O)cc1 (stereo unspecified)	4.1% (active)
O=C(O)c1cc([N+](=O)[O-])ccc1NCCCc1ccccc1	84.4% (active)
CC(=O)[C@]1(O)Cc2c(O)c3c(c(O)c2[C@@H](O[C@H]2C[C@H](N)[C@H](O)[C@H](C)O2)C1)C(=O)c1ccccc1C3=O	50.8% (active)
CCNc1nc2c(ncn2[C@H]2C[C@H](O)[C@@H](CO)O2)c(=O)[nH]1	-2.5% (inactive)
C[C@]12CCC(=O)C=C1CC[C@@H]1[C@@H]2C(=O)C[C@@]2(C)[C@H]1CC[C@]2(O)C(=O)CO	-1.4% (inactive)
CN1CCN(C2=Nc3ccccc3Oc3ccc(Cl)cc32)CC1	-12.8% (inactive)
CC(=O)O[C@H]1CC2(C)[C@@H](C[C@@H](O)[C@H]3[C@@]4(C)CC[C@@H](O)[C@@H](C)[C@@H]4CC[C@@]32C)/C1=C(/CCC=C(C)C)C(=O)O (stereo partly specified)	15.9% (active)
Cc1cccc(C2CN(C)CCc3c2cc(O)c(O)c3Cl)c1 (stereo unspecified)	97.2% (active)
Cc1cn([C@H]2C[C@@H](N=[N+]=[N-])[C@@H](CO)O2)c(=O)[nH]c1=O	18.1% (active)
CC(C)NCC(O)c1cc(O)cc(O)c1 (stereo unspecified)	8.3% (active)
Clc1ccccc1C(c1ccccc1)(c1ccccc1)n1ccnc1	-1.8% (inactive)
CN(C)CCC(c1ccc(Br)cc1)c1ccccn1 (stereo unspecified)	-10.9% (inactive)
CN(C)C(=O)/N=N/C(=O)N(C)C	13.5% (active)
NC(N)=NC(N)=Nc1ccccc1	6% (active)
CC1(C)C(=O)N(CCN2CCC(C(=O)c3ccc(F)cc3)CC2)c2ccccc21	7.2% (active)
Cc1cc(C(C)(C)C)cc(C)c1CC1=NCCN1	5% (active)
